Experimental data as given in PubChem BioAssay (Tox21).
Results filed as inconclusive are left out. Unmarked numbers belong to inactive results. Active and inactive are the calls of the source. The call rests on the fitted dose curve; in most records, active means well fitted curve in the direction sought with a large enough effect in the repeat runs; inconclusive means weak or mixed curves; inactive means no such curve, though single readings can be large; an effect the other way counts as inactive or inconclusive.

Tested on: not listed separately
Experiment: qHTS assay to identify small molecule antagonists of the androgen receptor (AR) signaling pathway using the MDA cell line - cell viability counter screen (AID 743041; further: nearly all actives have a fitted effect of over 45% in size)
Details: MDA-kb2 viability, CellTiter-Fluor, 16 h, cells co-treated with R1881 androgen agonist; series mostly up to 70.3 µM; viability change, negative = cytotoxic: at the top concentration
Summary of the method: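 In this qHTS counter assay, fluorescence intensity after CellTiter-Fluor addition indicated viability of MDA-kb2 AR-luc cells given compounds and R1881 for 16 h at 37C.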
On the % scale 0 is the no-effect control and ±100 the full control effect.

Q: With `COC(C)(C)C` as the compound, how does the “viability change, negative = cytotoxic” value read?
A: 3.69%

Q: For `CCOP(=S)(OCC)Oc1ncn(-c2ccccc2)n1`, which “viability change, negative = cytotoxic” value is on record?
A: 5.8%

Q: With `CC(Cl)(Cl)[N+](=O)[O-]` as the compound, how does the “viability change, negative = cytotoxic” value read?
A: 1.95%

Q: With `Cc1cnc[nH]1` as the compound, how does the “viability change, negative = cytotoxic” value read?
A: 3.9%

Q: With `CC(C)CC#N` as the compound, how does the “viability change, negative = cytotoxic” value read?
A: -1.98% [at 95 µM]

Q: Which “viability change, negative = cytotoxic” value does the source give for `N#CC(Cl)(Cl)Cl` here?
A: -1.34%

Q: Which “viability change, negative = cytotoxic” value does the source give for `ClC(Cl)(Cl)C(Cl)(Cl)Cl` here?
A: -0.534% [at 95 µM]

Q: Which “viability change, negative = cytotoxic” value does the source give for `Cc1nc(N)nc(N)n1` here?
A: 26.4% [at 95 µM]

Q: Which “viability change, negative = cytotoxic” value does the source give for `c1cc[c]([Hg][c]2ccccc2)cc1` here?
A: 0.533%

Q: With `N#Cc1ccncc1` as the compound, how does the “viability change, negative = cytotoxic” value read?
A: 0.292% [at 95 µM]

Q: Which “viability change, negative = cytotoxic” value does the source give for `Cc1ccccc1CO[C@@H]1C[C@@]2(C(C)C)CC[C@]1(C)O2` here?
A: -1.13%

Q: For `Nc1ccccc1Cl`, which “viability change, negative = cytotoxic” value is on record?
A: 1.58%

Q: Which “viability change, negative = cytotoxic” value does the source give for `CC1(C)COP(Oc2ccccc2)OC1` here?
A: -2.04%

Q: For `CCCCOP(=O)(O)OCCCC`, which “viability change, negative = cytotoxic” value is on record?
A: 12.4%

Q: For `O=C(O)c1ccc2[nH]cc(CCCCN3CC=C(c4ccccc4)CC3)c2c1`, which “viability change, negative = cytotoxic” value is on record?
A: -1.5%

Q: For `CCN(CC)C(C)C(=O)c1ccccc1` (stereo unspecified), which “viability change, negative = cytotoxic” value is on record?
A: -0.928%

Q: For `CCCCc1c(C)nc(NCC)[nH]c1=O`, which “viability change, negative = cytotoxic” value is on record?
A: 3.37%

Q: For `O=[N+]([O-])c1cccc2c([N+](=O)[O-])cccc12`, which “viability change, negative = cytotoxic” value is on record?
A: -1.02% [at 95 µM]

Q: With `COP(N)(=S)Oc1ccccc1C(=O)OC(C)C` (stereo unspecified) as the compound, how does the “viability change, negative = cytotoxic” value read?
A: 6.48%

Q: For `O=C(Nc1ccccc1)c1ccccc1I`, which “viability change, negative = cytotoxic” value is on record?
A: -17.2%

Q: For `COc1ncc(F)c2nc(S(=O)(=O)Nc3c(F)cccc3F)nn12`, which “viability change, negative = cytotoxic” value is on record?
A: 4.75%

Q: For `CCC(=O)c1ccccc1`, which “viability change, negative = cytotoxic” value is on record?
A: 0.227%

Q: Which “viability change, negative = cytotoxic” value does the source give for `c1cc2c(c(N3CCNCC3)c1)OCCO2` here?
A: -1.14%

Q: Which Potency does the source give for `COC(=O)C(c1ccccc1)C1CCCCN1` (stereo unspecified) here?
A: inactive

Q: For `CCCCCCI`, which “viability change, negative = cytotoxic” value is on record?
A: 1.8%

Q: For `COc1cc(OC)nc(Oc2cccc(Oc3nc(OC)cc(OC)n3)c2C(=O)O)n1`, which “viability change, negative = cytotoxic” value is on record?
A: 1.32%

Q: With `CNC(=O)Oc1ccccc1C1OCCO1` as the compound, how does the “viability change, negative = cytotoxic” value read?
A: 3.57%

Q: Which “viability change, negative = cytotoxic” value does the source give for `C#C[C@]1(O)C=C[C@H]2[C@@H]3CCC4=CC(=O)CC[C@@H]4[C@H]3CC[C@@]21CC` here?
A: 28.7%

Molecular target: Androgen receptor (Homo sapiens) (UniProt P10275)
Sequence (P10275 whole entry, looked up): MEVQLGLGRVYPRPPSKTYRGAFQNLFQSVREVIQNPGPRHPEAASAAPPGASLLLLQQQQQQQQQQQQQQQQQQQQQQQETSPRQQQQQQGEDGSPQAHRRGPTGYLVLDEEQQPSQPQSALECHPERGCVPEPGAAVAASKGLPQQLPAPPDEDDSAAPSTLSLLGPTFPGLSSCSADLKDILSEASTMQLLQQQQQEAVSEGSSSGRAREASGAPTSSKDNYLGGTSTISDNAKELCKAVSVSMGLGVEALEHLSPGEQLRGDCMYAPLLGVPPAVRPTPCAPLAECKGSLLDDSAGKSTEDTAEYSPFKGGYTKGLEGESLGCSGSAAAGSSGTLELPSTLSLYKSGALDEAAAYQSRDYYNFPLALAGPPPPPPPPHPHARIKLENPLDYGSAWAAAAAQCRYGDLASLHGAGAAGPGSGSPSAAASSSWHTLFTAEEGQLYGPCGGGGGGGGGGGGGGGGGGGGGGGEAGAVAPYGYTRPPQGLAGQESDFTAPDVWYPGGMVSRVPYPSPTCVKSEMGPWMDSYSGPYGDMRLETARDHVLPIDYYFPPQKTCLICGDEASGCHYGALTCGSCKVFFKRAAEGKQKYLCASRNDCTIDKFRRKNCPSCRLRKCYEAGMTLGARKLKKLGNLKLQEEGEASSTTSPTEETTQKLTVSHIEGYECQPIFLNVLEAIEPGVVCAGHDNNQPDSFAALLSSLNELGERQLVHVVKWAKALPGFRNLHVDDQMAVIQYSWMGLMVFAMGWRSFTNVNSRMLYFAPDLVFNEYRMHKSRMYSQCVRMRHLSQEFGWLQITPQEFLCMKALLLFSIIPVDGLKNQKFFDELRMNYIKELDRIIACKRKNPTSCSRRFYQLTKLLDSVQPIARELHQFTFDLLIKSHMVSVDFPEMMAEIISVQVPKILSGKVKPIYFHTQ
Experiment: qHTS assay to identify small molecule antagonists of the androgen receptor (AR) signaling pathway using the MDA cell line (AID 743042; further: nearly all actives have a fitted effect of over 55% in size)
Details: MDA-kb2 AR-luc, MMTV luciferase, R1881 antagonist, 16 h; series mostly up to 70.3 µM; activity change, negative = inhibition: at the top concentration
Summary of the method: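 MDA-kb2 cells (human breast carcinoma, stably carrying an MMTV-luciferase reporter responsive to AR and GR) were plated at 3,000 cells/well and preincubated 5 hr at 37C, then given compound plus R1881 agonist for 16 h. ONE-Glo luminescence was read.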

Q: Which “activity change, negative = inhibition” value does the source give for `CCOP(=S)(OCC)Oc1ncn(-c2ccccc2)n1` here?
A: 23.4%

Q: For `CC(Cl)(Cl)[N+](=O)[O-]`, which “activity change, negative = inhibition” value is on record?
A: 3.51%

Q: For `Cc1cnc[nH]1`, which “activity change, negative = inhibition” value is on record?
A: 14.9%

Q: With `CC(C)CC#N` as the compound, how does the “activity change, negative = inhibition” value read?
A: 7.89% [at 95 µM]

Q: Which “activity change, negative = inhibition” value does the source give for `N#CC(Cl)(Cl)Cl` here?
A: 2.31%

Q: Which “activity change, negative = inhibition” value does the source give for `Cc1nc(N)nc(N)n1` here?
A: 0.585% [at 95 µM]

Q: For `c1cc[c]([Hg][c]2ccccc2)cc1`, which “activity change, negative = inhibition” value is on record?
A: -19.4%

Q: Which “activity change, negative = inhibition” value does the source give for `Nc1ccccc1Cl` here?
A: -4.46%

Q: For `CC1(C)COP(Oc2ccccc2)OC1`, which “activity change, negative = inhibition” value is on record?
A: -7.11%

Q: Which “activity change, negative = inhibition” value does the source give for `CCCCOP(=O)(O)OCCCC` here?
A: -25.5%

Q: For `O=C(O)c1ccc2[nH]cc(CCCCN3CC=C(c4ccccc4)CC3)c2c1`, which “activity change, negative = inhibition” value is on record?
A: 3.19%

Q: With `CCN(CC)C(C)C(=O)c1ccccc1` (stereo unspecified) as the compound, how does the “activity change, negative = inhibition” value read?
A: 5.1%

Q: Which “activity change, negative = inhibition” value does the source give for `O=[N+]([O-])c1cccc2c([N+](=O)[O-])cccc12` here?
A: 2.19% [at 95 µM]

Q: For `COP(N)(=S)Oc1ccccc1C(=O)OC(C)C` (stereo unspecified), which “activity change, negative = inhibition” value is on record?
A: -19.8%

Q: With `O=C(Nc1ccccc1)c1ccccc1I` as the compound, how does the “activity change, negative = inhibition” value read?
A: 10.4%

Q: With `COc1ncc(F)c2nc(S(=O)(=O)Nc3c(F)cccc3F)nn12` as the compound, how does the “activity change, negative = inhibition” value read?
A: -5.51%

Q: For `CCC(=O)c1ccccc1`, which “activity change, negative = inhibition” value is on record?
A: 9.97%

Q: With `c1cc2c(c(N3CCNCC3)c1)OCCO2` as the compound, how does the “activity change, negative = inhibition” value read?
A: 2.31%

Q: With `COC(=O)C(c1ccccc1)C1CCCCN1` (stereo unspecified) as the compound, how does the outcome read?
A: inactive

Q: For `CCCCCCI`, which “activity change, negative = inhibition” value is on record?
A: 12.4%

Q: With `COc1cc(OC)nc(Oc2cccc(Oc3nc(OC)cc(OC)n3)c2C(=O)O)n1` as the compound, how does the “activity change, negative = inhibition” value read?
A: 11.7%

Q: For `CNC(=O)Oc1ccccc1C1OCCO1`, which “activity change, negative = inhibition” value is on record?
A: 1.02%

Q: With `C#C[C@]1(O)C=C[C@H]2[C@@H]3CCC4=CC(=O)CC[C@@H]4[C@H]3CC[C@@]21CC` as the compound, how does the “activity change, negative = inhibition” value read?
A: 59.8%
